Assay outcomes deposited in PubChem by several laboratories.
Sampled rows, rich in hits. Any-hit rate of the full collection: about 1.4%.
E coli Lon inh – E. coli protease La inhibition | P0A9M0 | purified E. coli Lon protease, fluorescence polarization | inhibition, % at 7.94 µM | 0.42% of 360,000 active | AID 602123; in the data active means inhibition above about 13%, passing the limit was not always enough;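 further: 0% = enzyme with probe and DMSO and 100% = no enzyme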
EBV gp42 inh – blocks Epstein-Barr virus glycoprotein 42 binding. 0.42% of 220,000 active. Fluorescence polarization binding assay, mP read-out. inhibition, % (tested at 21.74 µM). AID 1085; in the data active means inhibition above about 50%
Target sequence (Q1HVG2 whole entry, looked up): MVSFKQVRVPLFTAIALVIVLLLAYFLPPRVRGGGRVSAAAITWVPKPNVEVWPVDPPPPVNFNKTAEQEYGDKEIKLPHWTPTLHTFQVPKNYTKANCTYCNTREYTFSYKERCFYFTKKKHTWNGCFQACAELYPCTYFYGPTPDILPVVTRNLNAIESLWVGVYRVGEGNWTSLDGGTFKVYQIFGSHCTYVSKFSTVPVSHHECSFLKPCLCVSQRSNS
MEX-5 binding – C. elegans MEX-5 TCR-2 RNA binding activity; Q9XUB2; MEX-5/FITC-TCR2 RNA binding, fluorescence polarization; hits give low values; activity score (negative = inhibition of binding), % at 10 µM; 0.38% of 300,000 active; AID 1832;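 active means inhibition past about -25% in most replicates, and total fluorescence under double the plate's negative control median, limit read from the data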;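 further: 0% = DMSO and -100% = 5 µM competing unlabeled TCR2 RNA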
GLD-1 RNA inh – GLD-1-TGE RNA interaction inhibition (C. elegans) | Q17339 | purified GLD-1 + fluorescein TGE RNA, fluorescence polarization | inhibition, % at 5.96 µM | 0.44% of 320,000 active | AID 2280;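 active means percent inhibition above a per-plate cutoff, the plate mean of test compounds plus 3 SD, cut at about 30% in these data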;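 further: 0% = DMSO wells with GLD-1 and probe and 100% = wells lacking GLD-1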
MCL1-BIM inh – inhibitors of human MCL1 binding to BIM-BH3 peptide; Q07820; GST-MCL1 / FITC-Bim-BH3 fluorescence polarization; inhibition, % at 10.9 µM; 0.68% of 320,000 active; AID 2057;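 active means inhibition above the mean inhibition of all tested compounds plus 3 SD, set per campaign, cut at about 40% in these data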;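 further: 0% = DMSO wells and 100% = unlabeled Bim-BH3 peptide control; higher means more loss of mP so more displacement of Bim peptide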
Bcl-xL primary – Bcl-xL (human) inhibition. Q07817. GST-Bcl-xL / FITC-Bim BH3 peptide fluorescence polarization. inhibition, % at 10.9 µM. 0.7% of 320,000 active. AID 2129;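 active means inhibition above the mean of all tested compounds plus 3 SD, cutoff set per campaign, cut at about 30% in these data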;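 further: 0% = DMSO wells and 100% = unlabeled Bim-BH3 peptide competitor; inhibitors lower millipolarization by displacing the labeled peptide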
Target sequence (Q07817 whole entry, looked up): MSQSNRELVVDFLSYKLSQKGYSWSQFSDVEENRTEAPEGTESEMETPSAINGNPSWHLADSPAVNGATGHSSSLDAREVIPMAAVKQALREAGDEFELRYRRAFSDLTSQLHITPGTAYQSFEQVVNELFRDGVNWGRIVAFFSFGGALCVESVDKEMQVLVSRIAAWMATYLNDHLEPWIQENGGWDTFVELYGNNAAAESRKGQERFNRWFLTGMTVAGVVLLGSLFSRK
BCLXL inh confirm – Bcl-xL (human) inhibition, MCL1 counter-screen confirmation; GST-Bcl-xL / FITC-Bim BH3 peptide FP binding; shares compounds with MCL1-BIM inh; 54% of 1,700 active; inhibition, % at 10.9 µM;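 active means inhibition above a cutoff equal to the mean inhibition of all tested compounds plus 3 SD, cut at about 30% in these data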;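 further: 0% = DMSO wells and 100% = unlabeled Bim BH3 control peptide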
MCL1 inh confirm – MCL1-BIM-BH3 interaction inhibition, confirmation; shares compounds with MCL1-BIM inh; GST-MCL1 / FITC-Bim-BH3 fluorescence polarization; inhibition, % at 10.9 µM; 61% of 1,700 active; AID 2168;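 active means inhibition above the average of all tested compounds plus 3 SD, cut at about 40% in these data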;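 further: 0% = DMSO wells and 100% = unlabeled Bim-BH3 control peptide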
The depositor's hits bear a star; ? = inconclusive; nt = no result shown.

SMILES	E coli Lon inh	EBV gp42 inh	MEX-5 binding	GLD-1 RNA inh	MCL1-BIM inh	Bcl-xL primary	BCLXL inh confirm	MCL1 inh confirm
O=C(NNS(=O)(=O)c1ccc(F)cc1)c1ccccc1O	-2	nt	-4	6	8	-3	nt	nt
Cc1nn(C)cc1S(=O)(=O)N1CCN(Cc2ccccc2Cl)CC1	-10	-9	-2	8	8	5	nt	nt
O=C(COC(=O)/C=C/c1ccc(Br)o1)Nc1ccc2[nH]c(=O)[nH]c2c1	-14	nt	4	8	68*	14	8	63*
CC(=O)Nc1ccc(N=Cc2nc(-c3ccc(C)cc3)oc2O)cc1	-14	12	-31*	31*	90*	89*	60*	61*
Cc1cc(O)c(Oc2cc(C)cc(O)c2O)c(O)c1	-1	-9	-49*	11	52*	27	34*	46*
CC1(C)CC(=O)C2=C(C1)OC(N)=C(C#N)C2c1ccccc1[N+](=O)[O-] (centres undefined)	22	15	-80*	119*	186*	165*	93*	114*
O=C(CCCSc1nnnn1-c1ccccc1)c1ccc(F)cc1	nt	-18	nt	nt	nt	nt	nt	nt
Nc1cccc2c(=O)c3ccccc3[nH]c12	12	nt	-4	7	41*	29	37*	25
[O-][n+]1c2ccccc2[n+]([O-])c2cc(O)ccc21	6	nt	-6	10	46*	17	45*	77*
CN1CCN(C2=C(Cl)C(=O)N(CCc3ccccc3)C2=O)CC1	5	8	-1	30	54*	51*	20	30
C/C=C/C=C/[C@H]1Cc2cc(O)cc(O)c2O1	nt	54*	-9	88*	67*	60*	57*	83*
COc1ccc(S(=O)(=O)N2CCN(C(=O)C3COc4ccccc4O3)CC2)cc1 (centres undefined)	-6	nt	nt	9	89*	13	16	90*
COc1cccc(C2C(C#N)=C(N)N(N(C)C)C3=C2C(=O)CC(C)(C)C3)c1OC (centres undefined)	7	nt	0	-7	4	4	nt	nt
COC(=O)CCC(=O)OC1(C)C(=O)C=C2C=C(C3CC3)N(c3ccc(CO)cc3)C=C2C1=O (centres undefined)	nt	nt	-36*	45*	94*	64*	46*	64*
O=C1NC(=S)S/C1=C/c1ccc(N2CCOCC2)o1	-3	6	?	12	65*	47*	39*	32
COc1ccc(NC(=S)N2CCN(c3ccc4c(c3)C3CCN(C(=O)OCc5ccccc5)C4C3)CC2)c(OC)c1 (centres undefined)	0	nt	nt	nt	nt	nt	nt	nt
CNC(=O)Nc1nnc(C(C)(C)C)s1	-2	-6	5	-2	-9	0	nt	nt
N#C/C(=C\N1CCN(Cc2ccc3c(c2)OCO3)CC1)c1nc2ccccc2s1	-66	-93	?	-70	-92	-44	nt	nt
O=C(Cn1cc(C(F)(F)F)cc(Cl)c1=O)NC1CCS(=O)(=O)C1 (centres undefined)	-9	nt	nt	7	-17	12	nt	nt
COc1ccccc1CN1CCNC(=O)C1CC(=O)N(C)Cc1nc(C)cs1 (centres undefined)	1	nt	4	12	8	11	nt	nt
CC(NC(=O)COC(=O)COc1cccc2c1OC(C)(C)C2)c1ccccc1 (centres undefined)	-11	nt	-2	6	-14	-13	nt	nt
COc1ccc(NC(=O)CCSCCc2ccccn2)cc1OC	-7	-11	2	5	3	-1	nt	nt
CN(CC(=O)Nc1cccc(F)c1)C(=O)/C=C/c1cc(Br)ccc1OC(F)F	-5	nt	3	5	-23	-9	nt	nt
NC(=O)c1c(NC(=O)c2ccco2)sc2c1CCC2	-1	-20	0	7	7	9	nt	nt
CC1(C)CC(=O)C2=C(C1)OC1=C(C(=O)CC(C)(C)C1)C2c1ccc(O)c([N+](=O)[O-])c1	-9	2	1	2	9	1	nt	nt
SMILES	E coli Lon inh	EBV gp42 inh	MEX-5 binding	GLD-1 RNA inh	MCL1-BIM inh	Bcl-xL primary	BCLXL inh confirm	MCL1 inh confirm
O=c1[nH]n(-c2ccccc2)c(=O)cc1Cl	-2	nt	nt	nt	nt	nt	nt	nt
O=[N+]([O-])c1cccc(Oc2cnccn2)c1	2	nt	3	6	41*	3	5	2
Cc1ccc(C(c2c(C)[nH][nH]c2=O)c2c(C)[nH][nH]c2=O)cc1[N+](=O)[O-]	-16	-11	0	-1	9	9	nt	nt
CC(C)(C)C1CC=C2C(C#N)=C(N)C(C#N)(C#N)C(c3cccs3)C2C1 (centres undefined)	nt	nt	-41*	62*	63*	60*	114*	145*
Cc1ccccc1C(=O)NNC(=O)CSc1nc(-c2ccccc2)cc(=O)[nH]1	-10	1	0	2	10	6	nt	nt
CCOc1ccc(C2C(C#N)=C(N)N3C(=C2C#N)Sc2ccccc23)cc1 (centres undefined)	-36	nt	-2	-13	-17	-3	nt	nt
CC1CCCN(S(=O)(=O)c2ccc(NC(=O)C3CCN(C(=O)c4ccco4)CC3)cc2)C1 (centres undefined)	4	nt	1	2	7	2	nt	nt
N#Cc1c(NC(=O)c2ccco2)sc2c1CCC2	-18	nt	-1	6	56*	21	25	36
C#CCN1C(=O)S/C(=C\c2ccc(N3CCOCC3)cc2C)C1=O	-20	43	?	-47	70*	-9	121*	153*
COc1ccc2nc(SC)c(C#N)cc2c1	-8	2	0	-2	1	3	nt	nt
CC(N=Cc1cccc(O)c1O)c1ccccc1 (centres undefined)	10	-16	-3	15	66*	33*	32*	71*
NC(=S)N/N=C/c1ncc(C(F)(F)F)cc1Cl	17	10	-2	101*	153*	146*	95*	113*
Cc1cc(C)c[n+](-c2nc3ccccc3nc2[N-]S(=O)(=O)c2ccc(Br)s2)c1	-1	66*	-10	16	47*	62*	63*	92*
Cc1ccc(S(=O)(=O)N2CCOCC2)cc1C(=O)O	14	-7	-1	4	4	5	nt	nt
COc1ccc(C2=CC3=C(Br)C(=O)C(C)(OC(=O)c4cccs4)C(=O)C3=CO2)cc1 (centres undefined)	-26	nt	-34*	13	42*	20	20	51*
